Screening data from PubChem BioAssay.
CFTR F508del cor: CFTR F508del correction in bronchial cells. CFBE cells, YFP halide quenching; stimulated with forskolin plus potentiator P3; % fluorescence drop versus neutral controls. activity (quench increase), % at 7.58 µM. 0.36% of 350,000 active;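 active means mean added fluorescence quench of at least 8% versus neutral control, with both replicates also reaching 8%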;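 further: cells transiently co-express mutant CFTR-F508del with the halide-sensitive YFP; corrector assay measuring rescue of mutant channel to the surface after 24 h compound exposure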
PvdQ inh: P. aeruginosa PvdQ acylase inhibition | 0.063% of 340,000 active | purified PvdQ acylase, fluorescence plate reader | inhibition, % at 10 µM; in the data active means inhibition above about 30%, passing the limit was not always enough;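 further: 0% = vehicle neutral wells and 100% = reference inhibitor wells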
ARNT TACC3 PPI: disrupts binding between human ARNT and TACC3. Q9Y6A5. AlphaScreen His-ARNT PAS-B/GST-TACC3 binding, luminescence; TACC3 fragment carries E629A point mutation. inhibition, % at 9.99 µM. 0.66% of 390,000 active. AID 623870;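 active means mean inhibition of replicates at least 50% and at least half of replicates each reaching 50%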;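 further: 0% = complete ARNT plus TACC3 wells and 100% = ARNT alone without TACC3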
ERAP1 HTS inh: inhibitors of human ERAP1 aminopeptidase; Q9NZ08; recombinant ERAP1, Leu-AMC fluorescence, 60 min; inhibition, % at 10.7 µM; 0.15% of 340,000 active; AID 652197;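 active means mean replicate inhibition of at least 30%, or all replicates individually reaching that 30% level; inactive means mean below 30% and not every replicate reaching it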;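 further: 0% = neutral control wells and 100% = L-leucinethiol positive control wells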
Target sequence (Q9NZ08 whole entry, looked up): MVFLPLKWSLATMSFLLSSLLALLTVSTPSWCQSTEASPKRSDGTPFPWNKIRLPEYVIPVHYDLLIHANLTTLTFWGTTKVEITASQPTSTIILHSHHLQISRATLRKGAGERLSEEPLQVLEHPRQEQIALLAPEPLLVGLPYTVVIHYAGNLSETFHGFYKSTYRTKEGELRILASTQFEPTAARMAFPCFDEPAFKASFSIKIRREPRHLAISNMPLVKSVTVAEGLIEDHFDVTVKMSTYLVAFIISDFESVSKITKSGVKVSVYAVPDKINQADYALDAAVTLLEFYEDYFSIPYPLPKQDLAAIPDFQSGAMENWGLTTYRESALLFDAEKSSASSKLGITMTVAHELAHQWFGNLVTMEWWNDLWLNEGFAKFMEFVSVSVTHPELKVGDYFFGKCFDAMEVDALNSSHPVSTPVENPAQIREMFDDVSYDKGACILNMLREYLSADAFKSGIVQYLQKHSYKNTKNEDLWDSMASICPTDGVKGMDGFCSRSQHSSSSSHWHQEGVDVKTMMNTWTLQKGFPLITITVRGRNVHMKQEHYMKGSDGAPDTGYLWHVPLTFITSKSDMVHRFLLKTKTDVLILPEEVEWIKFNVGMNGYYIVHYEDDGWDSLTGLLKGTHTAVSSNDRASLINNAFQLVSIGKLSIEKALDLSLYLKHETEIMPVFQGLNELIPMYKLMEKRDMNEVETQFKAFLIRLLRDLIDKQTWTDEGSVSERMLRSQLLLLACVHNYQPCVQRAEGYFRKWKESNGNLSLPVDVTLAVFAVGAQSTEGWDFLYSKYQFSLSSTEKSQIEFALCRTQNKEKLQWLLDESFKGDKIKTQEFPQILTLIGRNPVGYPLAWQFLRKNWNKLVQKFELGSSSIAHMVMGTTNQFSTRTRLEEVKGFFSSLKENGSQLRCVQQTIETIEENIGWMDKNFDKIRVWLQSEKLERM
rRNA inh HTS: inhibitors of bacterial rRNA selective over humanized ribosomes | E. coli WT GFP vs humanized-ribosome RFP mutants, fluorescence, 24 h; hits give low values; DMSO median 0, no signal -100 | GFP signal change (wild-type ribosome), % (concentration not given with the values) | 1.6% of 350,000 active;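 active means significant combined selectivity score with lowered wild-type GFP, culture density cut under 30%, mutant RFP and density less affected; inactive means any of these conditions unmet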
* marks the source's active call; other numbers are inactive results; / = no result shown. A selection: hits, their analogues and other compounds. The true share with any hit is near 2.1%.

SMILES	CFTR F508del cor	PvdQ inh	ARNT TACC3 PPI	ERAP1 HTS inh	rRNA inh HTS
COc1ccc(NC(=O)Nc2ccc3c(c2)C(=O)N([C@@H](C)CO)C[C@@H](C)[C@H](CN(C)Cc2ccc4c(c2)OCO4)OCCCC[C@@H](C)O3)cc1	-0.5	/	14.1	-7.9	4.1
CC1Cc2cc(/C=C3/SC(=S)NC3=O)ccc2O1 (stereo not given)	-3.4	-12.6	-1.6	-1.8	-19.8*
COCC[N+]1(C)CCCCC1	2.6	-3.2	-10.6	89.0*	15.8
COc1ccc(C(=O)Nc2ccc3ccccc3c2)cc1OC	2.3	-15.1	2.0	-1.6	-2.4
COC(=O)C1=C(C)N(C)C(=NCc2ccc(C(F)(F)F)cc2)NC1c1ccc(Cl)cc1 (stereo not given)	2.8	/	/	12.4	-44.2
CC(=O)N1[C@H](C(=O)NCc2ccccc2)[C@@H](CO)[C@@H]2Cn3c(cccc3=O)[C@@H]21	2.4	/	/	-0.4	1.3
CCc1ccc(S(=O)(=O)/N=C2\C=C(Nc3cccc(C(=O)O)c3)C(=O)c3ccccc32)cc1	1.1	-1.5	68.5*	-24.1	11.6
CCN(CC(=O)Nc1ccccc1-c1ccccc1)Cc1nc2ccccc2c(=O)[nH]1	5.1	-10.6	0.2	1.1	-24.9*
O=C(CCN1CCCCC1)N1CCc2c([nH]c3ccccc23)C1c1cccnc1 (stereo not given)	8.9*	-12.8	-1.5	0.5	29.1
C[C@H](CO)N1C[C@H](C)[C@H](CN(C)Cc2ccccn2)Oc2ncc(-c3cccc(F)c3)cc2C1=O	-0.4	/	15.1	2.3	2.0
CCCNC(=O)N[C@@H]1CC[C@H](CCn2cc(-c3cccc(F)c3)nn2)O[C@H]1CO	0.5	/	/	/	-3.9
CCOC(=O)C1(Cc2cccc(OC)c2)CCN(Cc2ccccc2)CC1	0.6	-14.2	5.2	0.3	-8.7
C[C@H]1CN([C@@H](C)CO)C(=O)c2cc(C3=CCCCC3)cnc2O[C@H]1CN(C)CC1CCOCC1	4.4	/	-7.0	1.7	3.2
C[C@H]1CN([C@@H](C)CO)C(=O)c2cc(C#CC(C)(C)O)cnc2O[C@@H]1CN(C)Cc1ccccn1	-0.9	/	-2.0	-0.2	0.9
O=C(CC1C(=O)NCCN1C(=O)Nc1ccc(Cl)cc1)Nc1ccc(F)cc1 (stereo not given)	3.2	-0.8	-3.9	3.1	-8.6
CCOC(=O)c1ccc(NC(=O)Nc2ccc(F)cc2)cc1	/	-7.5	/	/	/
Cc1onc(-c2c(Cl)cccc2Cl)c1C(=O)Nc1ccc(C(N)=O)cc1	1.0	-13.5	-1.1	2.5	/
COC(=O)CC1C(=O)NCCN1C(=S)NC(=O)C(c1ccccc1)c1ccccc1 (stereo not given)	/	-10.4	15.3	1.1	-25.9*
Cc1ccc(NC2=C(Cl)C(=O)OC2OC(=O)c2ccco2)c(C)c1 (stereo not given)	/	-9.0	-11.0	/	/
[O-]/C(=C(\C(=S)Nc1ccc(SC(F)F)cc1)[n+]1cccc(CO)c1)c1ccc(Cl)s1	1.3	-10.4	-5.6	3.6	-31.3*
Cc1ccccc1OCC(=O)Nc1ccccc1-c1ccccc1	0.3	11.8	-19.9	0.1	-38.1*
O=C(C[C@H]1CC[C@H]2NC[C@@H](O)COC[C@@H]2O1)NC1Cc2ccccc2C1	1.2	/	-0.8	0.8	3.2
Cc1nnc(NC(=O)CSc2nc3ccccc3[nH]2)s1	1.1	1.2	/	2.2	0.1
CCNC(=O)C[C@@H]1C=C[C@H](NS(=O)(=O)c2ccc(C)cc2)[C@H](CO)O1	0.1	/	-14.3	0.3	-3.6
CC(=O)Nc1ccc2nc(-c3cccn3C)[nH]c2c1	0.9	-11.4	-2.8	4.7	3.7
COc1ccccc1C(C#N)N1N=C(C)CC1c1ccccc1 (stereo not given)	-0.8	-8.1	-4.1	1.1	-3.2
CCC(CN(C)C)Oc1cc(NCc2ccccc2)c2ncn(C(C)C)c2c1 (stereo not given)	/	-15.5	51.3*	/	/
COc1ccccc1NC(=O)Nc1nc2ccc(S(N)(=O)=O)cc2s1	5.1	0.3	7.6	2.2	-15.9*
O=C1C(=O)c2c(C(=O)c3ccccc3)coc2-c2ccccc21	-8.1	1.3	17.3	0.2	-43.9*
O=C(NCCOc1ccccc1)c1cc([N+](=O)[O-])ccc1N1CCOCC1	11.6*	-9.9	1.3	3.3	-7.1
